Test [1] is described as follows: qHTS assay to identify small molecule antagonists of the thyroid receptor (TR) signaling pathway - cell viability counter screen (AID 743064). Note: nearly all actives have a fitted effect of over 50% in size. Note: potency is the fitted concentration of half-maximal effect. An outline of the steps:
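In-well cytotoxicity read by CellTiter-Fluor (30 min, 37 C) following 23.5 h exposure of GH3 cells bearing a TRE-luciferase sensor. Compounds were added alongside 1 nM (final) T3 to drive TR transactivation.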
(qHTS replaces the single test concentration by a dilution series.)

Test [2] in a line: qHTS assay to identify small molecule antagonists of the thyroid receptor (TR) signaling pathway (AID 743065). Note: nearly all actives have a fitted effect of over 55% in size. Note: potency is the fitted concentration of half-maximal effect. An outline of the steps: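 Antagonism measured as loss of luciferase signal in GH3 cells stably carrying a TRE-luciferase reporter, co-treated with compound and T3 (1 nM final) for 23.5 h at 37 C. Viability was read in the same well by CellTiter-Fluor.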
The test system of test [3] is thyroid hormone receptor (rat, GH3 cells). As to the kind of experiment: qHTS assay to identify small molecule agonists of the thyroid receptor (TR) signaling pathway (AID 743066; calls by dose curve).
Test [4] addresses Estrogen receptor (Homo sapiens) (UniProt P03372). As to the kind of experiment: qHTS assay to identify small molecule antagonists of the estrogen receptor alpha (ER-alpha) signaling pathway (AID 743069; active = well fitted curve in the direction sought with a large enough effect in the signal ratio in the repeat runs, not every such curve was filed as active; the % refers to the signal ratio). An outline of the steps: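 ER-alpha-UAS-bla GripTite HEK293 line; 2% charcoal-stripped FBS overnight; plated, 4 hr 37C/5% CO2; cpd in DMSO + 17beta-estradiol, 18 hr 37C; LiveBLAzer B/G FRET substrate 2 hr RT; fluorescence intensity.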

Test [5] in a line: qHTS assay to identify small molecule antagonists of the estrogen receptor alpha (ER-alpha) signaling pathway - cell viability counter screen (AID 743074; calls by dose curve;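 note: HEK293 cells carrying ER-alpha-UAS-bla reporter stimulated with 17beta-estradiol; nearly all actives have a fitted effect of over 45% in size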).
Test [6] concerns the target Estrogen receptor (Homo sapiens) (UniProt P03372). The test is described as follows: qHTS assay to identify small molecule agonists of the estrogen receptor alpha (ER-alpha) signaling pathway (AID 743075; calls by dose curve;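 note: HEK293 GripTite cells with ER-alpha and UAS-driven beta-lactamase reporter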).
For test [7] the target is unchanged. The test is described as follows: qHTS assay to identify small molecule agonists of the estrogen receptor alpha (ER-alpha) signaling pathway using the BG1 cell line (AID 743079). Note: nearly all actives have a fitted effect of over 20% in size.
Test [8] in a line: qHTS assay to identify small molecule antagonists of the estrogen receptor alpha (ER-alpha) signaling pathway using the BG1 cell line (AID 743080; calls by dose curve;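 note: BG1 cells stimulated with 17beta-estradiol alongside compound; series mostly up to about 70 µM; nearly all actives have a fitted effect of over 25% in size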). An outline of the steps:
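BG1Luc4E2, endogenous ER-alpha, 4xERE-luc; 5 d charcoal-stripped FBS, phenol red free; 24 h plating; cpd + 17beta-estradiol 21.5 h, 37 C/5% CO2; CellTiter-Fluor viability 30 min, then ONE-Glo luciferase 30 min RT.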

Test [9] is described as follows: qHTS assay to identify small molecule antagonists of the estrogen receptor alpha (ER-alpha) signaling pathway using the BG1 cell line - cell viability counter screen (AID 743081).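 Note: compound given together with 17beta-estradiol as the ER stimulus; nearly all actives have a fitted effect of over 45% in size.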 Note: potency is the fitted concentration of half-maximal effect.
Test [10] deals with Aromatase (Homo sapiens) (UniProt P11511). The test is described as follows: qHTS assay to identify aromatase inhibitors (AID 743083). Note: nearly all actives have a fitted effect of over 55% in size. Note: potency is the fitted concentration of half-maximal effect.
Sequence of Aromatase (Homo sapiens) (P11511 whole entry, looked up): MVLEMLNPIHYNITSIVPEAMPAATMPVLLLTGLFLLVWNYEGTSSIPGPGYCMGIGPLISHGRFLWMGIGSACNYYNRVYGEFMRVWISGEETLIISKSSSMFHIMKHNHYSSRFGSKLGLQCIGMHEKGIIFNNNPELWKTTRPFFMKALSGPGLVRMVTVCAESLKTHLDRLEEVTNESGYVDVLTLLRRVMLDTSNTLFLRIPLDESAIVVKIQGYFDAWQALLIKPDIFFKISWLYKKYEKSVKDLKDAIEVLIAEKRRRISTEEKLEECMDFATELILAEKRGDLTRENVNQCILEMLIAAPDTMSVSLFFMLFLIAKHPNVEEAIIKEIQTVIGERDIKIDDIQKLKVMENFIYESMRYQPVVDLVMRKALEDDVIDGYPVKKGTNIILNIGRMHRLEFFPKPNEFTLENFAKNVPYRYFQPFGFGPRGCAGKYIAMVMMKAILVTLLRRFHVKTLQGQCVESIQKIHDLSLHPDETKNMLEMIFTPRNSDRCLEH
For test [11], the target named is Aryl hydrocarbon receptor (Homo sapiens) (UniProt P35869). The test is described as follows: qHTS assay to identify small molecule that activate the aryl hydrocarbon receptor (AhR) signaling pathway (AID 743085).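 Note: HG2L7.5c1 human HepG2 liver cells with stably integrated DRE-driven firefly reporter; series mostly up to about 70 µM; nearly all actives have a fitted effect of over 15% in size.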 An outline of the steps: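 Luminescence (ONE-Glo) from a dioxin-responsive-element luciferase reporter in HG2L7.5c1 HepG2 cells after 24 hr compound exposure at 37C; viability measured by CellTiter-Fluor fluorescence beforehand.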
Sequence of Aryl hydrocarbon receptor (Homo sapiens) (P35869 whole entry, looked up): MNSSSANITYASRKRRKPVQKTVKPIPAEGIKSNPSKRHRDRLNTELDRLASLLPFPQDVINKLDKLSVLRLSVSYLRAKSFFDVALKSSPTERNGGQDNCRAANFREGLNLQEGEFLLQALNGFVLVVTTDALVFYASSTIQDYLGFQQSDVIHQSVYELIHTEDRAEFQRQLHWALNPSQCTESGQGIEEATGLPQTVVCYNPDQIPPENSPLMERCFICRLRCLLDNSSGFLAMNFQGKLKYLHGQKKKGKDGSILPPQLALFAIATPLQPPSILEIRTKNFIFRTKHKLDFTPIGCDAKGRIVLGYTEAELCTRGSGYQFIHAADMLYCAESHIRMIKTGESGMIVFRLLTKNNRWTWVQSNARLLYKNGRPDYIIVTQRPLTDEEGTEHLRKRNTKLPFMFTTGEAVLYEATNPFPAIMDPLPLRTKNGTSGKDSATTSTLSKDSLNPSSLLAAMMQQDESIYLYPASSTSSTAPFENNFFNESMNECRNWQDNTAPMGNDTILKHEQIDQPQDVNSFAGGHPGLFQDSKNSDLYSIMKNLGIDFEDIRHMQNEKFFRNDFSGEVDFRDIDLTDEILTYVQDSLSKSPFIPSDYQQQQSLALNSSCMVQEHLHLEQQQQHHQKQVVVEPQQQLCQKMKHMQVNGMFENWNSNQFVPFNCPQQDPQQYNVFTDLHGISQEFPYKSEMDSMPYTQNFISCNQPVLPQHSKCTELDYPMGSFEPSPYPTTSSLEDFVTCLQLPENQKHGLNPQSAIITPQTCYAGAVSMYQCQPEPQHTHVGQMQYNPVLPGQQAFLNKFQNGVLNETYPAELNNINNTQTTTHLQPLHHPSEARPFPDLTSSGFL

Test [12] in a line: qHTS assay to identify small molecule that activate the aryl hydrocarbon receptor (AhR) signaling pathway - cell viability counter screen (AID 743086). Note: nearly all actives have a fitted effect of over 45% in size. Note: potency is the fitted concentration of half-maximal effect. Summed up: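 Cytotoxicity counter screen: CellTiter-Fluor signal (30 min, 37 C) in 4000 HepG2 cells/well carrying the DRE-luciferase reporter, following 24 h compound exposure at 37 C.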
In test [13] the target is Peroxisome proliferator-activated receptor gamma (Homo sapiens) (UniProt P37231). The test is described as follows: qHTS assay to identify small molecule agonists of the peroxisome proliferator-activated receptor gamma (PPARg) signaling pathway (AID 743094; active = well fitted activation curve with a large enough effect in the signal ratio in the repeat runs, not every such curve was filed as active; the % refers to the signal ratio). An outline of the steps:
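Compounds dissolved in DMSO were added to PPARg UAS-bla HEK293H cells for 17 h at 37C, and reporter expression was quantified by fluorescence intensity after 1 h with LiveBLAzer B/G FRET substrate.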

The target is the same in test [14]. The test is described as follows: qHTS assay to identify small molecule antagonists of the peroxisome proliferator-activated receptor gamma (PPARg) signaling pathway (AID 743191; calls by dose curve; note: series mostly up to about 63 µM; nearly all actives have a fitted effect of over 30% in size). An outline of the steps: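 Beta-lactamase reporter under UAS control in HEK293H PPARg-bla cells; compound treatment 17 h at 37C. Read-out: fluorescence intensity after 1 h room-temperature incubation with LiveBLAzer B/G FRET substrate.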

Test [15] is described as follows: qHTS assay to identify small molecule antagonists of the peroxisome proliferator-activated receptor gamma (PPARg) signaling pathway - cell viability counter screen (AID 743194). Note: nearly all actives have a fitted effect of over 55% in size. An outline of the steps: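 Viability was measured as CellTiter-Glo luminescence in GeneBLAzer PPARg UAS-bla HEK293H cells. These cells had been exposed 17 h at 37 C to compounds together with rosiglitazone at 50 nM final, with the beta-lactamase readout taken in the same wells.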

The nature of test [16]: qHTS assay for small molecule agonists of the antioxidant response element (ARE) signaling pathway (AID 743202; active = well fitted activation curve with a large enough effect in the signal ratio in the repeat runs, not every such curve was filed as active; the % refers to the signal ratio). An outline of the steps:
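Quantitative high-throughput format in HepG2 cells bearing an integrated ARE-beta-lactamase reporter. Compound exposure lasted 16 h at 37 C, and fluorescence was read 2 h after adding LiveBLAzer B/G substrate at room temperature.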

Test [17] can be described thus: qHTS assay for small molecule agonists of the antioxidant response element (ARE) signaling pathway - cell viability counter screen (AID 743203; calls by dose curve; note: nearly all actives have a fitted effect of over 55% in size). An outline of the steps:
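Following 16 hrs of compound treatment at 37C, HepG2 cells with an ARE-controlled beta-lactamase gene were lysed with CellTiter-Glo. Luminescence was read after 30 min at room temperature.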

Test [18] in a line: qHTS assay for small molecule activators of the heat shock response signaling pathway - cell viability counter screen (AID 743209). Note: nearly all actives have a fitted effect of over 50% in size. An outline of the steps: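 Readout: CellTiter-Glo luminescence, 30 min at room temperature. System: HSE-bla HeLa cells, 1500/well, plated overnight. Treatment: compounds in DMSO, 5 h at 37 C.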
The nature of test [19]: qHTS assay for small molecule activators of the heat shock response signaling pathway (AID 743210; active = well fitted activation curve with a large enough effect in the signal ratio in the repeat runs, with a control signal flat, not every such curve was filed as active; the % refers to the signal ratio;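 note: HeLa cells with beta-lactamase reporter driven by heat shock elements; series mostly up to about 63 µM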). An outline of the steps: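 HeLa HSE-bla cells, overnight plating; cpd in DMSO 5 h, 37 C; LiveBLAzer B/G FRET substrate 2.5 h RT; fluorescence intensity read.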
A short description of test [20]: qHTS assay to identify aromatase inhibitors - cell viability counter screen (AID 743084). Note: potency is the fitted concentration of half-maximal effect.

For eight compounds, Potency and outcome results are on record in PubChem BioAssay (Tox21).

Results filed as inconclusive are left out. Active and inactive are the calls of the source. Unless noted, calls come from the whole dose curve; as a rule, active = well fitted curve in the direction sought with a large enough effect in the repeat runs; inconclusive = weak or mixed curves; inactive = no such curve, though single readings can be large; an effect the other way counts as inactive or inconclusive.

Sequence of Peroxisome proliferator-activated receptor gamma (Homo sapiens) (P37231 whole entry, looked up): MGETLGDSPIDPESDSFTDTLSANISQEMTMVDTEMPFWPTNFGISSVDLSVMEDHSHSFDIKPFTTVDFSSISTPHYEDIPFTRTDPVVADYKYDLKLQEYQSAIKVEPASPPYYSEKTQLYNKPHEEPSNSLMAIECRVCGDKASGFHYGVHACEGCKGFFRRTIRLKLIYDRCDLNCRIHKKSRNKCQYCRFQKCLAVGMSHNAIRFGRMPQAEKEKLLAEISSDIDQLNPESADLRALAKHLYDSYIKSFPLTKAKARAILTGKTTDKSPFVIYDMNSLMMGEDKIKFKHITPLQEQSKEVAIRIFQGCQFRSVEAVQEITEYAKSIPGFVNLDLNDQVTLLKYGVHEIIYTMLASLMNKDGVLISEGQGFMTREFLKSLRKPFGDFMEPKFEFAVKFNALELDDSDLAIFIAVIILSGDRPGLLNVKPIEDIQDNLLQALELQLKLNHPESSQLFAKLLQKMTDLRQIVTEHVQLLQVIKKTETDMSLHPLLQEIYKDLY
Sequence of Estrogen receptor (Homo sapiens) (P03372 whole entry, looked up): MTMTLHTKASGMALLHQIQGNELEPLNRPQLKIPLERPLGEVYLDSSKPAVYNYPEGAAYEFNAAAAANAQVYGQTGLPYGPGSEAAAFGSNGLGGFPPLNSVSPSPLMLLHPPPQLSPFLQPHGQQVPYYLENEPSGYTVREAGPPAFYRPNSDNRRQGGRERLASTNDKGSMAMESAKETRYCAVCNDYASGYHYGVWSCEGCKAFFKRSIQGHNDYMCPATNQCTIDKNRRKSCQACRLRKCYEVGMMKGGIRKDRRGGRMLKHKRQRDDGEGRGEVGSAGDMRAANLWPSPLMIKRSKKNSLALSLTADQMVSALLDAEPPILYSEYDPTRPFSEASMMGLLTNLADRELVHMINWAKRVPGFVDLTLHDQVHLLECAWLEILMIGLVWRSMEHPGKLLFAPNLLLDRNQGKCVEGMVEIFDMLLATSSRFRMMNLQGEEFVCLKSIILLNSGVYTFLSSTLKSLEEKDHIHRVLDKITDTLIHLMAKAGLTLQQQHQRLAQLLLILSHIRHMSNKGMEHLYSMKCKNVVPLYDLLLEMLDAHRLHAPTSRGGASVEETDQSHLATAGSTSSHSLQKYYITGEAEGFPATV

Consider `CC(CO)Oc1ccccc1` (stereo not drawn), for which the Potency result in [1], in [2], in test [4], in [5], in test [6] and in test [7] was “inactive” each time. The Potency result in [8], in [9], in test [10], in test [11], in test [12] and in test [13] was “inactive” each time. Further, the Potency result in test [14], in test [15], in [16], in test [17], in test [18] and in test [19] was “inactive” in each case. Besides, in [3], the outcome was inactive.
For `C=Cc1ccccc1C=C`, the Potency entry in test [1], in test [2], in test [4], in test [6], in test [7] and in [8] was “inactive” each time. In addition, the Potency entry in test [9], in test [10], in test [20], in [11], in test [12] and in [13] was “inactive” in each case. The Potency result in test [14], in test [15], in test [16], in test [17], in [18] and in test [19] was “inactive” in each case. The compound was classed as inactive in test [3].
For the compound `c1ccsc1`, the Potency entry in test [1], in test [2], in test [4], in [5], in [6] and in test [9] was “inactive” each time. Further, the Potency entry in test [10], in [11], in [12], in test [13], in [14] and in test [15] was “inactive” throughout. Also, the Potency result in [17], in [18] and in test [19] was “inactive” each time. The result in test [3] was inactive.
As for `CCN(CC)c1ccc2c(-c3ccc(S(=O)(=O)O)cc3S(=O)(=O)[O-])c3ccc(=[N+](CC)CC)cc-3oc2c1`, the Potency is 8.91 µM (active) in [1]; 35.5 µM (active) in test [2]; 7.94 µM (active) in test [9]; 35.5 µM (active) in test [10]; 3.98 µM (active) in [20]; 6.31 µM (active) in [12]. In test [3], the compound was called inactive. For the same compound, the Potency entry in [4], in test [5], in test [6], in test [11], in test [13] and in test [15] was “inactive” each time. Also, the Potency entry in [19] is “inactive”.
With `Cc1ccc(C)cc1`, the Potency entry in test [1], in test [2], in [4], in [5], in test [6] and in [7] was “inactive” each time. The Potency entry in [8], in [9], in test [20], in [11], in [12] and in [15] was “inactive” throughout. The Potency result in [16], in test [17], in test [18] and in test [19] was “inactive” each time. In addition, the result in test [3] was inactive.
As for `CC(C)NC[C@@H](O)COc1ccc(CC(N)=O)cc1`, the Potency entry in [1], in [2], in test [4], in test [5], in [6] and in test [7] was “inactive” in each case. The Potency result in test [8], in test [20], in test [11], in [12], in test [13] and in [15] was “inactive” each time. Besides, the Potency result in test [17], in test [18] and in [19] was “inactive” each time. The outcome in test [3] was inactive.
In the case of `O=C(O)[C@H](O)[C@@H](O)[C@H](O[C@@H]1O[C@H](CO)[C@H](O)[C@H](O)[C@H]1O)[C@H](O)CO`, the Potency entry in test [1], in [2], in test [4], in [5], in test [6] and in test [7] was “inactive” each time. For the same compound, the Potency result in [8], in [10], in test [20], in test [11], in test [12] and in [13] was “inactive” each time. The Potency result in test [14], in test [15], in [16], in test [17], in test [18] and in test [19] was “inactive” throughout. Further, in [3], the compound was called inactive.
Regarding `c1cnccn1`, the Potency result in [1], in [2], in [4], in test [5], in [6] and in test [7] was “inactive” in each case. For the same compound, the Potency result in test [8], in [9], in test [10], in [20], in test [12] and in test [13] was “inactive” each time. Also, the Potency entry in [14], in test [15], in test [17], in [18] and in [19] was “inactive” each time. In test [3], the compound was called inactive.
